Many of the other results were omitted from the sample, so hits are more common in it than they were.
Dicer inh: inhibitors of human Dicer processing of pre-microRNA. cat-ELCCA pre-miR-21 Dicer processing, chemiluminescence; active compounds read high. z-score at 25 µM. 47,000 tested, 6% active. AID 1347074; in the data active = z-score above about 3, passing the limit was not always enough;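 note: higher signal means more uncleaved substrate so more Dicer inhibition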
Hits are given with their value; n = inactive.

SMILES	Dicer inh
CC(C(=O)NNC(=O)NC(C)(C)C)n1nnc(-c2cc(C(F)(F)F)cc(C(F)(F)F)c2)n1 (stereo unspecified)	n
COc1ccc(OC2C(=O)N(CCc3ccc(F)cc3)C2c2ccc3c(c2)OCO3)cc1 (stereo unspecified)	3.3
Cc1ccc(OCC2NCCS2)c([N+](=O)[O-])c1 (stereo unspecified)	n
Cc1cccc(NC(=O)c2ccccc2)n1	n
c1ccc(-c2noc(CSc3nnc(-c4cccs4)n3-c3ccccc3)n2)cc1	3.6
COc1cc(OCc2ccccc2)ccc1CN1CCC(c2ccccc2OC)CC1	n
FC(F)(F)C1=CC(c2ccc(Br)cc2)=NCCN1	3.57
CCOC(=O)c1sc(SC)nc1NC(=O)C(Cl)Cl	n
COc1ccc(OC)c(C2Nc3ccccc3NC3=C2C(=O)CC(c2ccc(OC)c(OC)c2)C3)c1 (stereo unspecified)	n
Cc1ccc(N=Cc2c(C)[nH]n(-c3ccccc3)c2=S)c(C)c1	n
CSc1sc(C(=O)NNC(=O)c2ccc(Cl)cc2)cc1S(=O)(=O)C(C)C	n
O=c1cc(-c2ccccc2)nc2c(-c3ccccc3)c(C(F)(F)F)[nH]n12	4.04
COc1cc(/C=N/NC(=O)c2ccccc2N)cc(OC)c1OC	3.3
Fc1ccc(Nc2nc(-c3ccc(F)c(F)c3)cs2)c(F)c1	60
Cn1cc(C2CC(=O)N(c3ccc(O)cc3)C2=O)c2ccccc21 (stereo unspecified)	n
CCc1nc(SCC(=O)c2ccc(O)c(O)c2)n[nH]1	n
CCOC(=O)c1ccc(NC(=S)NC(C)(C)CO)cc1	n
COc1ccccc1C(=O)Oc1ccc2c(=O)c(Oc3ccccc3Br)coc2c1	n
O=C(ON/C=N/c1ncc(-c2ccc(Br)s2)s1)c1ccc([N+](=O)[O-])cc1	n
C=C(C)Cn1c(C2CC(=O)N(c3ccc(OCC)cc3)C2)nc2ccccc21 (stereo unspecified)	n
CC1CC(=O)N(c2ccc(F)cc2F)C(=O)C1	n
CCOc1cc(CNc2ncc(-c3ccc(Br)cc3)n2C)ccc1O	3.42
CCc1ccc(C2C(C(=O)OCC(C)C)=C(C)NC3=C2C(=O)CC(c2cccs2)C3)s1 (stereo unspecified)	n
CCOC(=O)Cc1c(SC)c2ccccc2n1C	n
COCCN1C(=O)c2oc3ccc(C)cc3c(=O)c2C1c1ccc(O)c(OC)c1 (stereo unspecified)	n
SMILES	Dicer inh
Cn1c(SCC(=O)c2ccc(Cl)cc2)nnc1SCC(=O)c1ccc(Cl)cc1	n
Cc1cc(C)nc(SCC(=O)Nc2ncccn2)n1	n
Cc1ccc(-c2nn3c(C)nnc3s2)cc1NC(=O)c1ccc([N+](=O)[O-])o1	n
COc1cc(OC)cc(-c2nc(-c3ccccc3)c3ccccn23)c1	n
Cn1c(=O)c2c3nc4cc(Cl)c(Cl)cc4cc3c(=O)n(-c3ccccc3)c2n(C)c1=O	n
Cc1ccc(Oc2coc3cc(O)ccc3c2=O)cc1	n
CN(C)c1ccc(C2CC(=O)c3cnc(NCCN4CCOCC4)nc3C2)cc1 (stereo unspecified)	n
CC(C)OC(=O)C(C)Oc1ccc2c(=O)c(Oc3ccccc3Br)coc2c1 (stereo unspecified)	n
CSC(=NCc1c(N)cccc1F)NC#N	n
NC(=O)C12CC3CC(CC(Br)(C3)C1)C2	n
CSc1sc(C(=O)O)c2c1C(=O)CC(C)(C)C2	n
CCOC(=O)c1cc(=O)n(C)c2c1c(=O)oc1ccccc12	n
Cn1ncc(Br)c1NC(=O)/C=C/C(=O)O	n
CSC1=C(C#N)C(c2ccc(Cl)cc2)C(C(=O)OC(C)(C)C)=C(C)N1 (stereo unspecified)	n
COc1ccc(-c2cc(=O)[nH]c(Sc3c(-c4ccccc4)c4cc(Cl)ccc4[nH]c3=O)n2)cc1	n
CCCCC(=O)Nc1nc2ccc(S(C)(=O)=O)cc2s1	n
O=S1(=O)Cc2snnc2-c2cc(Cl)ccc21	n
C=CCOc1cccc(C2c3c(oc4ccccc4c3=O)C(=O)N2c2ccccn2)c1 (stereo unspecified)	n
CC(C)=CC(=O)NCCSCc1ccc(Cl)cc1	n
CCn1cc(C(=O)O)c(=O)c2cnc(N3CCCC3)nc21	4.5
Cc1noc(C)c1NC(=O)NCc1cc2ccccc2s1	n
Cc1nc2ccccc2n1C1CC(=O)N(c2ccc(F)cc2)C1=O (stereo unspecified)	n
Cc1cc(C)c2c(N)c(C(=O)O)sc2n1	n
NNC(=O)c1csc(N/N=C2\CCCc3ccccc32)n1	n
Cn1c(=O)c2c(nc(N3CCCCCC3)n2Cc2ccccc2Cl)n(C)c1=O	n
SMILES	Dicer inh
COc1ccc(N2C(=O)CSC2c2ccc(Br)cc2)cc1 (stereo unspecified)	n
CCOC(=O)c1cnc2c(c(C)nn2C)c1Oc1ccc(F)cc1	n
CC(=O)OCC12COC(c3ccc(OC(C)=O)cc3)C(C(C)=CC1C)C2C (stereo unspecified)	3.4
OC1(c2cc(C(F)(F)F)cc(C(F)(F)F)c2)CC1	n
Cc1ccccc1-c1cc(=O)c2cc(Cl)ccc2o1	n
COc1cc(/C=N/N=C2/SC(CC(=O)O)C(=O)N2C)cc(OC)c1OC (stereo unspecified)	n
CC(=O)OC[C@H]1O[C@@H](Nc2ccc(C)cc2)[C@H](OC(C)=O)[C@@H](OC(C)=O)[C@@H]1OC(C)=O	n
COc1ccc(C2C(C(=O)OC3CCCC3)=C(C)NC3=C2C(=O)CCC3)cc1OC (stereo unspecified)	n
CCCN1C(=O)C2(/C(=C(/O)c3ccccc3)C(=O)C(=O)N2CCN2CCOCC2)c2ccccc21 (stereo unspecified)	4.67
Cc1c(C)c(C)c(S(=O)(=O)Oc2ccc([N+](=O)[O-])cc2)c(C)c1C	4.73
CCN(CC)c1ccc([N+](=O)[O-])c(N(CC)CC)n1	n
CCCS(=O)(=O)C/C(N)=N/OS(=O)(=O)c1ccc(F)cc1F	n
Cc1cc(C)nc(NS(=O)(=O)c2ccc(NC(=O)Nc3c(-c4ccccc4)noc3C)cc2)n1	n
O/N=C/c1ncc(C(F)(F)F)cc1Cl	n
O=C(O)C(Cc1ccccc1)N1C(=O)C2CCCCC2C1=O (stereo unspecified)	n
CC1(C)CC(=O)C2=C(C1)Nc1nc(-c3cccc(Cl)c3)nn1C2c1ccc2c(c1)OCO2 (stereo unspecified)	n
Cc1ccc(S(=O)(=O)Oc2ccc(-c3ccc(OS(=O)(=O)c4ccc(C)cc4)cc3)cc2)cc1	n
COc1ccc(S(=O)(=O)N(C(=O)C(C)C)c2ccc3oc(=O)sc3c2)cc1	n
O=C(O)CCSc1ccc2ccccc2c1	n
O=C(c1ccc(F)cc1)C(C(=O)N1CCN(C/C=C/c2ccccc2)CC1)n1ccccc1=O (stereo unspecified)	n
O=S(=O)(Nc1ccc(OCc2ccccc2)cc1)c1ccc2c(c1)OCCO2	3.4
CC1(C)CC(=O)C2=C(C1)Nc1ccccc1NC2c1ccccc1F (stereo unspecified)	n
COC(=O)c1sccc1Br	n
CCOC(=O)CNC(=O)c1cc2cc(Br)ccc2o1	n
Nc1nc2c(-c3ccc([N+](=O)[O-])cc3)nnn2c2ccccc12	3.88
SMILES	Dicer inh
COC(=O)c1ccc(OC(=O)CSc2nc3ccccc3s2)cc1	n
O=C1CSC2(C(=O)Nc3ccccc32)N1c1ccccc1 (stereo unspecified)	n
Cc1cc(C)n2ncc(-c3ccc(Cl)cc3)c2n1	3.9
O=S(=O)(Nc1ccccc1Cl)c1ccc(F)cc1	n
O=C(Nc1c(C(=O)Nc2ccc(Br)cc2)cnn1-c1ccccc1)c1ccco1	n
COc1ccc(Cc2nn3c(-c4ccc(Cl)cc4Cl)nn(-c4ccc([N+](=O)[O-])cc4)c3nc2=O)cc1	n
N#Cc1nc(-c2ccc(Cl)cc2)oc1N1CCOCC1	3.68
O=C(Nc1nc(-c2ccccc2)cs1)c1ccc(Cl)cc1	n
COC(=O)c1sc(SC)c2c1CC(C)(C)C/C2=N\OC(=O)c1ccc(Cl)cc1	3.3
COC(=O)C/C(=N/NS(=O)(=O)c1ccc(C)cc1)C(=O)OC	n
CCn1c(SCCOc2ccc(OC)cc2)nc2ccccc21	n
Cc1ccc(C(=O)CSC2=NCCCCC2)cc1	n
N#CC(=C1SCCCCS1)S(=O)(=O)c1ccc(Cl)cc1	n
CCc1ccc(NCN2C(=O)c3ccccc3C2=O)cc1	n

Screens: PubChem, Center for Chemical Genomics, University of Michigan
